# Source: PubChem BioAssay (NCATS)
# Several values for one entry are separate records, joined by “and”; a condition that tells them apart may be missing. Equal values may be shown once. Records with an inconclusive call do not appear. Entries that show only a call come without a potency. Activity calls are given as the source filed them. Unless noted, calls follow the shape of the dose curve; as a rule, active = well fitted curve in the direction sought with a large enough effect; inconclusive = small, poorly fitted or top-dose-only effect, or another doubt; inactive = no such curve, though single readings can be large; an effect the other way counts as inactive or inconclusive.
# Columns and labels:
# [1] = biological target: alpha-glucosidase (Oryza sativa, rice) (UniProt Q653V4); assay: Counterscreen for Glucocerebrosidase Inhibitors: qHTS Assay for Rice alpha-Glucosidase at pH 5.0 (AID 997)
# Method in brief: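 Rice alpha-glucosidase (4 nM final) with 400 uM 4-methylumbelliferyl-alpha-D-glucopyranoside in citrate buffer pH 5.0, 20 min at room temperature, stopped at pH 10; fluorescence 365/440 nm, compounds 0.7 nM–77 uM, AC50 from Hill fits.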
# [2] = Validation of Assay for Modulators of Lamin A Splicing (AID 1459; active = well fitted curve in the direction sought with a large enough effect in the signal ratio; the % refers to the signal ratio;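 also: cells exposed to compound for two days before reading; ratio rise marks activators and ratio drop marks inhibitors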)
# Method in brief: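 Splicing correction read as GFP (500-530 nm) over DsRed2 (575-640 nm) object intensity after 48 h compound exposure of reporter HeLa S3 clones (600 cells/well, 2% FBS medium); ancitabine and cycloheximide titrations, 0.5% DMSO as vehicle.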
# [3] = qHTS Assay for Lipid Storage Modulators (AID 1519; calls by dose curve); conditions: Drosophila S3 cells, BODIPY lipid droplet/cell ratio, laser cytometry, cells loaded with oleic acid; for activity change, negative = inhibition: at 57.5 µM (top of the series)
# Method in brief: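 Cells seeded at 5,000 per well were treated with compounds over a concentration series and loaded with oleic acid (400 uM, as added). Lipid droplet fluorescence (488 nm excitation, 500-530 nm channel) was read by laser-scanning cytometry and normalized to 20 uM Triacsin C.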
# [4] = biological target: DNA repair nuclease/redox regulator APEX1 (Homo sapiens) (UniProt P27695); assay: qHTS Validation Assay for Inhibitors of the Human Apurinic/apyrimidinic Endonuclease 1 (APE1) (AID 1705; also: potency is read from the fitted curve at half-maximal effect;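 as to activity change, negative = inhibition: TAMRA fluorescence gain over two minutes as APE1 cuts a quenched THF abasic duplex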)
# Method in brief: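 Activity read as rising fluorescence (598 nm emission, 525 nm excitation) from incision of a TAMRA/BHQ-2 duplex carrying a THF abasic site (50 nM). Compound and enzyme sat 15 min at RT before substrate start; signal change between first and third 60-s reads.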
# [5] = Counterscreen for APE1 Inhibitors: Fluorescent Dye Displacement Validation Assay (AID 1707); also: potency is read from the fitted curve at half-maximal effect
# Method in brief: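 Thiazole Orange displacement from dsDNA: 250 nM ThO with 50 nM TAMRA-labelled abasic-site (tetrahydrofuran) duplex in 50 mM Tris-HCl pH7.5, 50mM NaCl, 2 mM MgCl2, 0.01% Tween-20. Loss of endpoint fluorescence (ex 480 nm, em 540 nm) flags DNA binders.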
# [6] = biological target: Endonuclease 4 (Escherichia coli (strain K12)) (UniProt P0A6C1); assay: Counterscreen for APE1 Inhibitors: qHTS Validation Assay for Inhibitors of Endonuclease IV (AID 1708); also: potency is read from the fitted curve at half-maximal effect
# Method in brief: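 Concentration-response counterscreen run identically to the APE1 assay: 15 min room-temperature preincubation of 2 nM enzyme with compound, reaction started with 50 nM quenched abasic DNA, progress taken from kinetic fluorescence.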
# [7] = qHTS for differential inhibitors of proliferation of Plasmodium falciparum line GB4 (AID 1816); conditions: Potency: Plasmodium falciparum GB4 proliferation inhibition;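 also: parasite growth measured after 72 h incubation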; also: potency is read from the fitted curve at half-maximal effect
# [8] = qHTS for differential inhibitors of proliferation of Plasmodium falciparum line 7G8 (AID 1815);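 also: parasite growth measured after three days of incubation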; also: potency is read from the fitted curve at half-maximal effect
# [9] = qHTS for differential inhibitors of proliferation of Plasmodium falciparum line 3D7 (AID 1876); also: potency is read from the fitted curve at half-maximal effect
# [10] = measured here: cell count channel max response
# [11] = measured here: lipid channel max response
# Chain of DNA repair nuclease/redox regulator APEX1 (Homo sapiens) (P27695 whole entry, looked up): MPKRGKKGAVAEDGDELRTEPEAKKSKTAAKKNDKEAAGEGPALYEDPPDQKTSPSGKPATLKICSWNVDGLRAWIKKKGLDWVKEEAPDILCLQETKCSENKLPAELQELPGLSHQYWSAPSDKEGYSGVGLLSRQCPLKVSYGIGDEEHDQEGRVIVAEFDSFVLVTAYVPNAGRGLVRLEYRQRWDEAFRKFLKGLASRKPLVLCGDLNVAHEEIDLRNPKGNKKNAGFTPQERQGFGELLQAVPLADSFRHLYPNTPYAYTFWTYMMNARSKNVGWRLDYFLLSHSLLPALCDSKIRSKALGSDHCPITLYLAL
SMILES,outcome [1],outcome [2],"activity change, negative = inhibition [3]","max response [3, 10]","max response [3, 11]",Potency [4],Potency [5],Potency [6],Potency [7],Potency [8],Potency [9]
NOCC(=O)O,inactive,inactive,2.14% (inactive),-5.32%,0.0357%,inactive,inactive,inactive,inactive,–,–
CSC(=N)N,inactive,inactive,-0.307% (inactive),53.5%,52.9%,inactive,inactive,–,inactive,inactive,inactive
CC(N)=O,inactive,inactive,-0.907% (inactive),-17.4%,-17.3%,inactive,inactive,inactive,inactive,inactive,inactive
N#Cc1cc2nc(O)c(O)nc2cc1[N+](=O)[O-],inactive,inactive,3.63% (inactive) and -0.314% (inactive),13.7% and -35.1%,18.1% and -33.4%,28.2 µM (active),inactive,–,–,inactive,inactive
NC(Cc1cccc(-c2ccccc2CP(=O)(O)O)c1)C(=O)O (configuration not stated),–,inactive,1.29% (inactive),44.3%,44.8%,inactive,inactive,–,inactive,inactive,inactive
Cc1nc(N=Nc2ccc(C(=O)O)cc2)c(COP(=O)(O)O)c(C=O)c1O,inactive,inactive,-0.137% (inactive),-21.8%,-20.3%,inactive,inactive,–,inactive,inactive,inactive
CN(C)CCC(c1ccc(Br)cc1)c1ccccn1 (configuration not stated),–,inactive,0.401% (inactive),15.4%,17.8%,inactive,inactive,inactive,–,–,inactive
COc1ccccc1N1CCN(CCCNc2c(C)c(=O)n(C)c(=O)n2C)CC1,inactive,inactive,-0.317% (inactive),38.5%,37.3%,inactive,inactive,inactive,–,inactive,8.91 µM (active)
Cc1nc(N=Nc2cc(S(=O)(=O)O)c3cc([N+](=O)[O-])cc(S(=O)(=O)O)c3c2)c(COP(=O)(O)O)c(C=O)c1O,inactive,inactive,-4.26% (inactive),6.63%,4.35%,2.82 µM (active),10 µM (active),15.8 µM (active),–,–,inactive
CC(=O)NCCc1c[nH]c2ccc(O)cc12,inactive,inactive,10.9% (inactive),15.4%,28.6%,inactive,inactive,inactive,inactive,inactive,inactive
CC1=C(/C=C/C(C)=C/C=C/C(C)=C\C(=O)O)C(C)(C)CCC1,–,inactive,6.72% (inactive),3.57%,13.6%,inactive,inactive,–,12.6 µM (active),7.94 µM (active),14.1 µM (active)
O=c1[nH]c(=O)c2nc3ccccc3nc2[nH]1,–,inactive,-0.305% (inactive),-11.1%,-9.17%,inactive,inactive,–,inactive,–,–
CC(C)NCC(O)COc1ccc(CC(N)=O)cc1 (configuration not stated),–,inactive,-4.52% (inactive),-32.1%,-32.6%,inactive,inactive,–,inactive,inactive,inactive
CN1CCC2(CCN3CCc4c(oc5ccccc45)C3C2)N(C)C1=O (configuration not stated),–,inactive,-0.497% (inactive),45.8%,48%,inactive,inactive,inactive,inactive,–,–
O=C(O)/C=C/c1ccc(O)c(O)c1,inactive,inactive,3.74% (inactive) and 0.322% (inactive),0.683% and 6.48%,7.03% and 6.69%,inactive,inactive,–,inactive,inactive,inactive
Cc1cccc(C)c1OCC(N)C(C)C (configuration not stated),–,inactive,0.702% (inactive),60.7%,59.8%,inactive,inactive,inactive,–,11.2 µM (active),inactive
CN1CCN(c2nc3cc(C(F)(F)F)ccc3n3cccc23)CC1,–,inactive,2.45% (inactive),18.9%,20.6%,inactive,inactive,–,8.91 µM (active),5.01 µM (active),7.94 µM (active)
Cn1c(=O)c2[nH]c(C3CCCC3)nc2n(C)c1=O,–,inactive,11.7% (inactive) and -0.538% (inactive),10.8% and -10.7%,26.8% and -11.4%,inactive,inactive,inactive,–,inactive,inactive
NC(N)=NC(N)=Nc1ccccc1,inactive,inactive,-1.27% (inactive) and 5.81% (inactive),10.6% and 8.56%,10.2% and 16.5%,inactive,inactive,inactive,–,inactive,–
NC(N)=NC(N)=Nc1cccc(Cl)c1,inactive,inactive,3.33% (inactive) and -0.622% (inactive),13.6% and -27.3%,18.7% and -27.9%,inactive,inactive,inactive,–,–,11.2 µM (active)
Cn1c(=O)[nH]c2ncn(C)c2c1=O,inactive,inactive,0.383% (inactive),10.7%,12.8%,inactive,inactive,–,inactive,inactive,inactive
NCCCNCCCCNCCCN,–,inactive,1.21% (inactive),9.8%,13.5%,inactive,inactive,–,inactive,inactive,inactive
CCCC[C@@]1(C2CCCC2)Cc2cc(OCC(=O)O)c(Cl)c(Cl)c2C1=O,–,inactive,-1.19% (inactive),-23.6%,-27%,inactive,inactive,–,12.6 µM (active),8.91 µM (active),–
O=C(O)C1=CCCN(CCON=C(c2ccccc2)c2ccccc2)C1,inactive,inactive,3.28% (inactive) and 2.71% (inactive),-11.1% and 10.2%,-9.11% and 11.8%,inactive,inactive,–,–,inactive,inactive

SMILES,outcome [1],outcome [2],"activity change, negative = inhibition [3]","max response [3, 10]","max response [3, 11]",Potency [4],Potency [5],Potency [6],Potency [7],Potency [8],Potency [9]
N[C@@H](CS(=O)O)C(=O)O,inactive,inactive,4.63% (inactive) and 1.31% (inactive),10.5% and -12.6%,17.1% and -9.76%,inactive,inactive,inactive,inactive,inactive,inactive
O=[N+]([O-])c1cccc2cn[nH]c12,inactive,inactive,13.6% (inactive),18.6%,36.8%,inactive,inactive,–,inactive,inactive,inactive
Cc1nc(N=Nc2ccc(S(=O)(=O)O)cc2S(=O)(=O)O)c(COP(=O)(O)O)c(C=O)c1O,inactive,inactive,0.0773% (inactive) and 2.25% (inactive),-1.61% and 6.03%,-3.14% and 17.5%,inactive,inactive,–,inactive,inactive,inactive
NCCC1CCCC(CCN)N1 (configuration not stated),–,inactive,-3.87% (inactive),-16%,-17.4%,inactive,inactive,–,inactive,inactive,inactive
CSC(N)=NCCC[C@H](N)C(=O)O,–,inactive,-0.616% (inactive),39.8%,26.3%,inactive,inactive,–,inactive,inactive,inactive
O=C(O)/C(=C/c1c(C(=O)O)[nH]c2cc(Cl)cc(Cl)c12)c1ccccc1,inactive,inactive,0.679% (inactive),-8.09%,-9.3%,inactive,inactive,inactive,–,–,inactive
COc1cc(CNC(=O)CCCCCCC(C)C)ccc1O,inactive,inactive,0.247% (inactive),14.5%,14.2%,inactive,inactive,inactive,–,–,–
CCN(CC)CCCCCCCCOC(=O)c1cc(OC)c(OC)c(OC)c1,inactive,inactive,0.792% (inactive),8.64%,11.3%,inactive,inactive,inactive,–,7.08 µM (active),5.62 µM (active)
Cc1ccc([N+](=O)[O-])cc1S(=O)(=O)N(C)C,inactive,inactive,-0.817% (inactive) and -0.0593% (inactive),1.19% and 66.8%,0.358% and 67%,inactive,inactive,–,inactive,inactive,inactive
COc1cc(/C=C(\C#N)C(=O)c2ccc(O)c(O)c2)cc(I)c1O,inactive,inactive,-0.482% (inactive),28.4%,26.2%,–,inactive,inactive,–,–,–
O=C(O)c1cc2cc(F)ccc2[nH]1,inactive,inactive,8.59% (inactive) and -0.743% (inactive),14.4% and 31%,24.2% and 29.2%,–,–,inactive,–,–,inactive
CC(N)=NCCCC[C@@H](N)C(=O)O,–,inactive,-0.966% (inactive),1.29%,2.75%,–,inactive,inactive,inactive,inactive,inactive
NC/C=C\C(=O)O,inactive,inactive,4.68% (inactive) and 0.384% (inactive),-7.52% and 26.3%,-6.79% and 26.6%,–,inactive,inactive,inactive,inactive,inactive
Oc1ccc(Cn2cc[nH]c2=S)cc1,inactive,inactive,-3.19% (inactive),-28.3%,-29.9%,–,inactive,inactive,inactive,inactive,inactive
NCCS(=O)O,inactive,inactive,-6.29% (inactive) and 1.76% (inactive),-10.2% and 4.71%,-16.1% and 6.07%,–,inactive,–,inactive,inactive,inactive
NS(=O)(=O)c1cccc2c1c([N+](=O)[O-])cc1nc(O)c(O)nc12,inactive,inactive,-1.05% (inactive) and 1.23% (inactive),-22.6% and 10.1%,-22.6% and 7.26%,–,inactive,–,–,–,inactive
N=C(N)SCCN,–,inactive,1.32% (inactive) and 3.68% (inactive),9.1% and -2.48%,12% and 0.318%,–,inactive,inactive,–,–,–
CCCn1c(=O)c2c(ncn2C)n(CCC)c1=O,–,inactive,-2.98% (inactive),-22.4%,-33.5%,–,inactive,inactive,inactive,inactive,inactive
O=c1onc2cnc3ccccc3n12,inactive,inactive,0.198% (inactive),54.3%,54.9%,–,inactive,–,–,–,–
O=C(O)C1CCNCC1,inactive,inactive,-0.0209% (inactive),11.3%,10%,inactive,inactive,–,–,–,–
CCCCCCCCCC[Si](C)(C)CCC(=O)NC(Cc1ccc(C)cc1)c1ccccc1 (configuration not stated),–,inactive,–,–,–,inactive,inactive,–,–,–,–
CCCCCCCCCCCCCCC[C@H](O)[C@H](N)CO,inactive,inactive,-9.53% (inactive),-83.5%,-95.1%,inactive,–,31.6 µM (active),–,–,inactive
OC1(c2ccc(Cl)cc2)CCN(Cc2c[nH]c3ccccc23)CC1,–,inactive,–,–,–,inactive,inactive,–,–,–,–
N=C(N)c1ccccc1,inactive,inactive,0.991% (inactive),9.53%,1.79%,–,inactive,inactive,inactive,inactive,inactive
